Inconclusive results are not listed. Active and inactive are the calls of the source. Calls come from the whole dose curve; as a rule, active = well fitted cell-killing curve with a large enough effect in the repeat runs; inconclusive = weak or mixed curves, or effect the other way; inactive = flat fitted curve, though single readings scatter.
Assay: cAMP Responsive Elements (CRE) small molecule antagonists, cell-based qHTS assay: qHTS cell viability counter screen (AID 2060913); note: nearly all actives have a fitted effect of over 40% in size
Conditions: CRE-bla HEK293T viability, CellTiter-Glo luminescence, 5 h; series mostly up to 92.4 µM; viability change, negative = cytotoxic: at the top concentration
Outline: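 HEK293T CRE-bla, 2,000 cells/well, 18 h preincubation; cpd in DMSO + NKH477 0.25 uM final, 3 h 37 C/5% CO2; LiveBLAzer 2 h RT, then CellTiter-Glo 30 min RT, luminescence.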
% is set by controls: 0 for no effect and ±100 for the full control effect; potency is the fitted concentration of half-maximal effect.

Row | SMILES | viability change, negative = cytotoxic | Potency
1 | O=C1NC(=O)c2cccc3cccc1c23 | 0.917% (inactive) | 
2 | O=Nc1ccc(Nc2ccccc2)cc1 |  | inactive
3 | Cc1ccccc1C(=O)N1CC/C(=N\OS(=O)(=O)O)c2ccc(Cl)cc21 | -0.921% [at 42.5 µM] (inactive) | 
4 | CN(C)CCCNCCC#N | 2.28% (inactive) | 
5 | O=C(OCc1ccccc1)c1ccccc1 |  | inactive
6 | C[C@]12CC[C@@H]3c4ccc(O)cc4C[C@@H](CCCCCCCCCS(=O)CCCC(F)(F)C(F)(F)F)[C@H]3[C@@H]1CC[C@@H]2O (stereo not given in full) |  | inactive
7 | COc1cc(Cl)ccc1Cl | -7.2% (inactive) | 
8 | CCCCc1ncc(/C=C(\Cc2cccs2)C(=O)O)n1Cc1ccc(C(=O)O)cc1 | -0.778% [at 42.5 µM] (inactive) | 
9 | CC(=O)OCCOC(C)=O |  | inactive
10 | O=C1C=CC(=O)O1 | 3.92% (inactive) | 
11 | C1=Cc2ccccc2C1 | -0.508% (inactive) | 
12 | COc1cc2c3cc1Oc1cc(ccc1O)C[C@@H]1c4c(cc(OC)c(O)c4Oc4ccc(cc4)C[C@@H]3N(C)CC2)CC[N+]1(C)C | 13% [at 42.5 µM] (inactive) | 
13 | C=C(C)C(N)=O |  | inactive
14 | Cc1ccsc1/C=C/C1=NCCCN1C | -0.697% [at 42.5 µM] (inactive) | 
15 | O=Cc1ccc(Cl)c(Cl)c1 | 0.771% (inactive) | 
16 | COc1c2ccoc2cc2oc(=O)ccc12 |  | inactive
17 | CC(=O)C=O | 11.2% (inactive) | 
18 | CCOC(=O)NCCOc1ccc(Oc2ccccc2)cc1 | 2.71% (inactive) | 
19 | CC12CC3CC(C)(C1)CC(N)(C3)C2 | 5.73% [at 42.5 µM] (inactive) | 
20 | CC(C)(C)NCCO | 0.55% (inactive) | 

Row | SMILES | viability change, negative = cytotoxic | Potency
21 | CC(=O)c1ccc2c(c1)N(CCCN1CCC(CCO)CC1)c1ccccc1S2 | -0.754% [at 42.5 µM] (inactive) | 
22 | O=C(O)c1ccccc1-c1ccc(C(F)(F)F)cc1 | 0.598% [at 42.5 µM] (inactive) | 
23 | CC(=O)Oc1c(C)c(C)c2c(c1C)CC[C@@](C)(CCC[C@H](C)CCC[C@H](C)CCCC(C)C)O2 |  | inactive
24 | Oc1cc2ccccc2c2ccccc12 |  | 13.7 µM (active)
25 | NCc1ccccc1Sc1ccccc1CO | -1.81% [at 42.5 µM] (inactive) | 
26 | CCc1occc(=O)c1O | 9.48% (inactive) | 
27 | CC(C)c1cccc(C(C)C)c1N | -1% (inactive) | 
28 | COc1ccc(NC(C)=O)cc1N |  | inactive
29 | C=CCc1cc(OC)c(O)c(C(=O)NCCO)c1 | -0.0022% [at 42.5 µM] (inactive) | 
30 | Cc1ccc(N/N=c2\c(=O)cc/c(=N\Nc3ccc(S(=O)(=O)O)cc3)c2=O)c(C)c1 | 0.4% (inactive) | 
31 | O=C(NO)C1(NS(=O)(=O)c2ccc(Oc3ccc(F)cc3)cc2)CCOCC1 | -3.61% (inactive) | 
32 | COC(=O)CCCCCCCC(=O)OC | 4.66% (inactive) | 
33 | COC(=O)CCS | 0.541% (inactive) | 
34 | CC1CNCC(C)O1 (stereo not given) | -11.5% (inactive) | 
35 | O=C(C(=O)c1ccco1)c1ccco1 | -3.36% (inactive) | 
36 | OC[C@]1(O)OC[C@@H](O)[C@H](O)[C@@H]1O |  | inactive
37 | C/C(C=O)=C\c1ccccc1 | 0.272% (inactive) | 
38 | CCC(C(=O)O)c1ccc(N2Cc3ccccc3C2=O)cc1 (stereo not given) | -4.24% [at 42.5 µM] (inactive) | 
39 | CNC(=S)NN | -8.5% (inactive) | 
40 | Cc1cc(CCC(=O)OCCOCCOCCOC(=O)CCc2cc(C)c(O)c(C(C)(C)C)c2)cc(C(C)(C)C)c1O | 3.17% (inactive) | 

— PubChem BioAssay (Tox21)
